Measured values: PubChem BioAssay AID1721 (National Center for Advancing Translational Sciences (NCATS), 2009)
The whole screen tested about 290,000 compounds, of which about 1,100 (0.38%) were called active. Only a selection was taken, and actives are over-represented in it overall. Values without a mark were called inactive. Calls follow the shape of the dose curve; as a rule, active = well fitted inhibition curve with a large enough effect; inconclusive = small, poorly fitted or top-dose-only effect, or another doubt; inactive = no such curve, though single readings can be large or run the other way.

biological target: Pyruvate kinase (Leishmania mexicana) (UniProt Q27686); assay: qHTS Assay for Inhibitors of Leishmania Mexicana Pyruvate Kinase (LmPK); details: purified LmPK, Kinase-Glo ATP luminescence, 1 h; series mostly up to 57.5 µM; activity change, negative = inhibition: at the top concentration
Source text: NIH Chemical Genomics Center [NCGC] Malcolm Walkinshaw, Hugh Morgan, Linda Gilmore University of Edinburgh, UK MLPCN Grant: 1 R03 MH085697-01 NCGC Assay Overview: Pyruvate kinase (L. Mexicana) (LmPK) enzyme was supplied as a highly purified (>95% pure) sulphate-free preparation from University of Edinburgh, UK and assayed for its ability to generate ATP from ADP using phosphoenolpyruvate (PEP) as a substrate. ATP generation was detected in a coupled reaction by luciferase-mediated luminescence, an ATP-dependent process. […] The enzyme was assayed at an intermediate level of activity to screen for both inhibitors and activators.
NCGC Assay Protocol Summary: Three uL of enzyme mix (kept on ice) in assay buffer (50 mM Imidazole pH7.2, 50 mM KCl, 7 mM MgCl2, 0.01% Tween 20, 0.05% BSA) containing PEP (0.5 mM final concentration) and LmPK (0.1 nM final concentration) was dispensed into white solid bottom 1,536 well microtiter plates. 23 nL of compound were delivered by a pin tool and 1 uL of ADP mix in assay buffer (r.t; 0.1 mM final ADP concentration) was added. Plates were incubated at room temperature for 1 hour. Two uL of detection mix (Kinase-Glo, Promega; at 4 degree Celsius protected from light) was added and luminescence read by a ViewLux (Perkin Elmer) at 1 second exposure/plate. Data were normalized to the uninhibited and AC100 inhibition (no enzyme). To monitor activation, the first column contained a five-fold concentration of LmPK (0.5 nM).
% is scaled to controls: 0 for no effect and ±100 for the full control effect; potency is read from the fitted curve at half-maximal effect.

Pyruvate kinase (Leishmania mexicana), sequence (Q27686 whole entry, looked up): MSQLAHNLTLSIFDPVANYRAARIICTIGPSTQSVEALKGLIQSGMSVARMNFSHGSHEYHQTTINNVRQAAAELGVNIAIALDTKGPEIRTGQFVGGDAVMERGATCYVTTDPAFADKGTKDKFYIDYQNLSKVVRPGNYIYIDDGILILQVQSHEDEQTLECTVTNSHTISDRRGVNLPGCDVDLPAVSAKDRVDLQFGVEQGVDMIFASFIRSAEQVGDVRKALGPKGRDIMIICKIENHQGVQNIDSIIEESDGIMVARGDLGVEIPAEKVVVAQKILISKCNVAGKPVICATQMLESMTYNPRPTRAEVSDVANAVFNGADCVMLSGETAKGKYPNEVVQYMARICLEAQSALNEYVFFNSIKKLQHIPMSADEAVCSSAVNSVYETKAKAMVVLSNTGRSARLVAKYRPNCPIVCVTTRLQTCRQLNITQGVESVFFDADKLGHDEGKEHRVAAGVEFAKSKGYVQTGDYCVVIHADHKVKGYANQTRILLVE

Compound	activity change, negative = inhibition [%]	Potency
COc1cc(OC)cc(C(=O)OCC(=O)Nc2ccc(F)cc2F)c1	3.32	
C[C@@H](NC(=O)OC(C)(C)C)c1nnc(S(=O)(=O)Cc2ccccc2)o1	1.2	
O=C(Cn1c(=S)nc2ccccn21)N1CCc2ccccc2C1	-1.24	
N/C(=N\OC(=O)c1ccc([N+](=O)[O-])cc1)c1ccccn1		5.01 µM (active)
CCCCc1nc2cc(C(=O)N3CCCCC3CCO)ccc2o1 (configuration not stated)	-5.27	
CC(=O)Oc1ccccc1C(=O)Nc1ncc([N+](=O)[O-])s1		12.6 µM (active)
CC1(C(=O)O)CCC(C(=O)Nc2ccc(Cl)c(Cl)c2)C1(C)C (configuration not stated)	-1.16	
CN(C)C(=O)Cn1c(=O)n(S(=O)(=O)c2ccccc2)c2ccccc21	1.22	
CCCNC(=O)CCc1c(C)nc2c(c(C)nn2-c2ccc(C)cc2)c1C	-2.85	
COc1ccc2cc(S(=O)(=O)Nc3ccccn3)ccc2c1	4.52	
COc1ccc(-c2nc3cc([N+](=O)[O-])ccc3o2)cc1OC	3.94	
O=C(Nc1ccccc1)c1ccc2c(c1)OCO2		15.8 µM (active)
COc1cc(SC)ccc1C(=O)Nc1cc(C)ccn1	-8.85	
N/C(=N\OC(=O)c1cc(-c2ccccc2)nc2ccccc12)c1ccncc1	0.803	
COc1cccc(NC(=O)COc2cc(C)cc3oc(=O)cc(C)c23)c1	-1.3	
O=C(c1ccc(F)cc1)n1cc(C(=S)N2CCOCC2)c2ccccc21	0.959	
O=S(=O)(c1ccc(F)cc1)N1CCN=C1SCc1cccc(F)c1	-5	
CC1(C)Cc2c(sc(NC(=O)C(=O)N3CCOCC3)c2C#N)CO1	-5.69	
Cc1occc1C(=O)Nc1nnc(-c2ccncc2)s1	-6.6	
CCOc1ccc(NC(=O)COc2ccc(S(=O)(=O)N3CCCC3)cc2)cc1	1.14	
COc1ccc(C(=O)O/N=C(\N)c2ccccn2)cc1[N+](=O)[O-]	4.73	
CCn1c(-c2ccncc2)n[nH]c1=S	3.37	
S=c1[nH]ccn1-c1ccc(Cl)cc1		25.1 µM (active)
CCn1cc(C(=O)N[C@@H](C)C(=O)NCCO)c(=O)c2cc3c(cc21)OCO3	-2.59	
O=C(O)C1CCCN1C1=NS(=O)(=O)c2ccccc21 (configuration not stated)	-0.501	
CC(C)[C@H](NC(=O)N1CCn2c1nc1ccccc12)C(=O)NCc1ccc2c(c1)OCO2	9.8	

Compound	activity change, negative = inhibition [%]	Potency
CCCS(=O)(=O)N1CCN=C1SCc1cccc(F)c1	-2.88	
COc1cccc(C(=O)Nc2ccc(N3CCCC3)cc2)c1		14.1 µM (active)
CCn1c(SCC(=O)NC2CC2)nnc1-c1ccccc1OC	3.59	
COc1ccc2oc(=O)c(C(=O)N3CCCC3)cc2c1	0.323	
Cc1ccc(O)c(/C=N/NC(=O)COc2ccc3c(C)cc(=O)oc3c2)c1	3.6	
COc1ccc(CCNCc2c(-c3ccccc3)n(C)c3ccccc23)cc1	-1.5	
O=C(Nc1ccccc1)c1ccc2c(c1)OCCCO2	-16.5	
Cc1cc(-c2n[nH]c(=S)n2/N=C/c2ccco2)n[nH]1	6.46	
COc1ccc(OC)c(-n2c(-c3ccn[nH]3)n[nH]c2=S)c1		20 µM (active)
Cn1cccc1-c1nc2ccccc2n1C	0.62	
O=C(Nc1nnc(C2CC2)s1)c1ccccn1		25.1 µM (active)
CCOc1ccc(C2NC(=S)NC3=C2CCc2ccccc23)cc1 (configuration not stated)	-18.4	
Cc1cccc(N=C2NN=C(c3c[nH]c4ccccc34)CS2)c1	0.353	
O=C(Nc1cccc(-c2nc3ccccc3[nH]2)c1)c1ccc(C(=O)Nc2cccc(-c3nc4ccccc4[nH]3)c2)cc1	-0.55	
COc1ccccc1-n1c(-c2cc(-c3ccco3)[nH]n2)n[nH]c1=S		3.55 µM (active)
Cc1cc(NC(=O)c2ccc(F)cc2)ccc1NC(=O)c1ccco1	-5.75	
COc1ccc2oc(-c3cccc(NC(=O)CSc4ccc(Cl)cc4)c3)nc2c1	1.44	
COc1ccc(Cc2nc(-c3ccccn3)no2)cc1OC	2.13	
CC(=O)c1c(-c2ccccc2)c2ccccc2[nH]c1=O	-2.03	
Cc1ccc(-n2c(-c3ccc(Cl)cc3)n[nH]c2=S)cc1		14.1 µM (active)
Cn1c(-c2ccco2)nc2cc3ccccc3cc21		12.6 µM (active)
COc1ccc(C(=O)C[n+]2ccc(N)c(C)c2C)cc1		7.94 µM (active)
CC(C)OC(=O)c1ccc(COc2ccc3ccc(=O)oc3c2)o1	0.39	
Oc1ccc2ccccc2c1N=Nc1nccs1	-17.8	
O=C(Nc1ccc(Cl)cn1)c1ccc2c(c1)OCCO2		28.2 µM (active)
CC(=O)Nc1ccc(NC(=O)c2ccc3c(c2)C(=O)N(c2ccccc2C)C3=O)cc1	-0.612	
